The results in this text go back to the supplement of paper PMC7156485.

± gives the standard deviation of the averaged measurements.
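Note: TDF denotes transformed human dermal fibroblasts of mesenchymal origin.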

The test system of the assay is HCC1569. Nature of the assay: cell number relative to DMSO (% of DMSO); higher = more cells (less growth inhibition / toxicity). As to conditions: concentration: 10 µM; 24 h. The procedure, abridged: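 For HCC1569 and TDF cells, compounds at 10 µM were applied for 24 h at 37 °C in triplicate in 384-well plates. Cells were fixed in 3.7% formaldehyde, stained for H1.0 and with DAPI, and imaged at ×10 over six fields per well. The endpoint, H1.0 nuclear intensity or cell number, is shown as percent of the plate control using the median of replicates. Positional effects were smoothed for HCC1569 only.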
`COc1ccc(-c2cc(=O)c3c(O)c(OC)c(OC)cc3o2)cc1O` showed a cell number of 68.2.
On to `OC(Cn1cncn1)(Cn1cncn1)c1ccc(F)cc1F` [Fluconazole], for which the cell number came to 102.
Take `CC(N)C1CCC(C(=O)Nc2ccncc2)CC1.Cl.Cl` (stereo not given): the cell number came to 110.
Consider `COc1ccc(CNC(=O)c2sc3nc(C)cc(C)c3c2N)cc1`, for which the cell number turned out to be 100.
In the case of `CS(=O)(=O)N1CCN(Cc2cc3nc(-c4cccc5[nH]ncc45)nc(N4CCOCC4)c3s2)CC1`, the cell number stood at 57.3.
For `CCCCCC=CCC=CCC=CCC=CCCCC(=O)OC(CO)COC(=O)CCCCCCCCCCCCCCCCC` (stereo not given) [1-Stearoyl-2-arachidonoyl-glycerol], the cell number came to 100.
`CCC1(O)CC2CN(CCc3c([nH]c4ccccc34)C(C(=O)OC)(c3cc4c(cc3OC)N(C)C3C(O)(C(N)=O)C(O)C5(CC)C=CCN6CCC43C65)C2)C1.O=S(=O)(O)O` (stereo not given) [Vindesine sulfate] displayed a cell number of 55.4.
For the compound `CSc1nc2ccc3nc(NC(=O)C(c4ccccc4)c4ccccc4)sc3c2s1`, the cell number was found to be 103.
Take `N#Cc1c(-c2ccccc2)cc(-c2cc(Br)ccc2O)[nH]c1=O` [PIM1 Kinase Inhibitor II]: the cell number was found to be 103.
Compound `C=CCn1c(=O)c2c(nc(-c3ccc(S(=O)(=O)O)cc3)n2C)n(C)c1=O` [1-Allyl-3,7-dimethyl-8-p-sulfophenylxanthine] displayed a cell number of 102.
`CCCCCC(O)C=CC1C(O)CC(O)C1CC=CCCCC(=O)O` (stereo not given) [Prostaglandin F2a] returned a cell number of 97.3.
As for `CCCCCC=CCC=CCC=CCC=CCCCC(=O)OC(COCCCCCCCCCCCCCCCC)COP(=O)([O-])OCC[N+](C)(C)C` (stereo not given) [Arachidonyl-PAF], the cell number was 98.
The figure for `COc1cccc2c1C1CN(CCCCn3c(=O)[nH]c4c(sc5ncc(-c6ccccc6)nc54)c3=O)CC1CO2.Cl` (stereo not given) [Fiduxosin hydrochloride] is 88.8.
The figure for `Nc1nc(OCc2ccccc2)c2[nH]cnc2n1` [O6-benzylguanine] is 102; for `CC1CC2C(C(O)CC3(C)C2CCC3(O)C(=O)CO)C2(C)C=CC(=O)C=C12` (stereo not given) [Methylprednisolone] it is 99.4; for `CN1C(C(=O)Nc2ccccn2)=C(O)c2ccccc2S1(=O)=O` [Piroxicam] it is 102 ± 2.1.
Under `CCOc1cc2ncnc(Nc3cccc(Br)c3)c2cc1OCC` [Compound 56] stands 76.2; under `CCOC(=O)c1cnc2c(cnn2CC)c1NN=C(C)C` [Etazolate], 102; under `CC(=O)SCC(Cc1ccccc1)C(=O)NCC(=O)OCc1ccccc1` (stereo not given) [Racecadotril], 103.
In turn, `C[C@H](C#Cc1ccc(Cc2ccc(F)cc2)s1)N(O)C(N)=O` registered a cell number of 98.
For the compound `O=C(O)CNC(=O)C(=O)O` [2-(carboxymethylamino)-2-oxoacetic acid], the cell number stood at 103.
Consider `COc1cc2ncnc(Sc3nnc(C)s3)c2cc1OC`, for which the cell number came out at 63.3.
On to `CCN1CCCC1CNC(=O)c1cc(S(N)(=O)=O)ccc1OC` [(S)-(-)-Sulpiride], for which the cell number turned out to be 99.3.
As for `Cl.O=S(=O)(c1cccc2cnccc12)N1CCCNCC1`, the cell number stood at 100.
Turning to `CC(C)NCC(O)COc1ccc(CCOCC2CC2)cc1.Cl` (stereo not given) [Betaxolol.HCl], the cell number was 103.
Regarding `CC(C)(C)C1(O)CCN2CC3c4ccccc4CCc4cccc(c43)C2C1.Cl` (racemic), the cell number was found to be 105.
The compound `COc1ccc2c(c1)c(CC(=O)N1CCOCC1)c(C)n2C(=O)c1ccc(Cl)cc1` [Indomethacin morpholinylamide] gave a cell number of 105.
Consider `Cl.c1ccc(C2CN3CCSC3=N2)cc1` (stereo not given) [Tetramisole hydrochloride], for which the cell number came out at 99.8.
`CC12CC3CC(C)(C1)CC(N)(C3)C2.Cl` [Memantine hydrochloride] registered a cell number of 106.
With `CCCCCC(CC(=O)NO)C(=O)NC(C(=O)N1CCCC1CO)C(C)C` (stereo not given) [Actinonin], the cell number came to 101.
Under `CN(C)c1ccnc2sc3c(=O)n(N4CCCCCC4)cnc3c12` stands 109; under `c1ccc2c(Cc3c[nH]c4ccccc34)c[nH]c2c1` [Diindolylmethane], 100.67 ± 0.0078.
As for `COc1cc2ncn(-c3cc(OCc4ccc(S(C)(=O)=O)cc4)c(C(N)=O)s3)c2cc1OC` [Polo-like Kinase Inhibitor I], the cell number worked out at 104.
In turn, `Cc1cc2c(OCC(CNC(C)(C)C)OC(=O)c3ccccc3)cccc2[nH]1` (stereo not given) [Bopindolol] showed a cell number of 98.1.
`C1CCC(C(CC2CCCCN2)C2CCCCC2)CC1.O=C(O)C=CC(=O)O` (stereo not given): the cell number worked out at 19.
Compound `CCCCCOC(=O)Nc1nc(=O)n(C2OC(C)C(O)C2O)cc1F` (stereo not given) [Capecitabine] returned a cell number of 102.
`CCC=CCC=CCC=CCC=CCC=CCCC(=O)OC(COCCCCCCCCCCCCCCCC)COP(=O)([O-])OCC[N+](C)(C)C` (stereo not given) returned a cell number of 105.
On to `OCC1=CC(O)C2C=COC(OC3OC(CO)C(O)C(O)C3O)C12` (stereo not given) [Aucubin], for which the cell number is 99.6.
In the case of `O=[NH+]C=C1C=CN(CN2C=CC(=C[NH+]=O)C=C2)C=C1.[Br-].[Br-]` [1,1'-methylenebis(4-(nitrosomethyl)pyridinium) bromide], the cell number is 105.
The figure for `CC(C)NCC(O)COc1cccc2ccccc12.Cl` (racemic) is 101.
